In article PMC7862700, “An all-to-all approach to the identification of sequence-specific readers for epigenetic DNA modifications on cytosine” one finds binding signal data, which are given here for 1 sequence.

Holding throughout (assay): DAPPL (digital affinity profiling via proximity ligation, sequencing); 10 mM Tris-HCl pH 7.5, 50 mM NaCl, 1 mM DTT, 4% glycerol, room temperature, 30 min; GST-TFs on glutathione beads, 16-mer random dsDNA library, 0.1% formaldehyde crosslink after washing; high values mean tight binding
The target of one assay is T1, FEV (Homo sapiens, UniProt Q99581 1-238).
T1 sequence: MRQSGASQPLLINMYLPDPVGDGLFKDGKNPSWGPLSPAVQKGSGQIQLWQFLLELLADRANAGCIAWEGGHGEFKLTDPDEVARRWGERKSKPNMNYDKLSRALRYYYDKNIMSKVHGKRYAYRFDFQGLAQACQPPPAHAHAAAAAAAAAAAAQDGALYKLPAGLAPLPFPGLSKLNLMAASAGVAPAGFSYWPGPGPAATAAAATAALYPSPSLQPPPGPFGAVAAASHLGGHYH
The note with it: protein: recombinant; tags: N-terminal GST; dsDNA, one strand shown. Summed up:
(§1)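 Binding signal is each hexamer's read frequency for a factor divided by its frequency in the tag-only sample. The factors were GST-fused human transcription factors from yeast, captured on glutathione beads, DNA-barcoded and pooled with that sample. Pools were incubated with 200 nmole of a random double-stranded 16-mer DNA library in Tris/NaCl/DTT/glycerol buffer at room temperature for 30 min, then washed, crosslinked with 0.1% formaldehyde, proximity-ligated with BsaI/T4 ligase (1 h, 37 °C), PCR-amplified and sequenced on an Illumina NextSeq500.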

A further assay has as its target ETV5 (Homo sapiens, UniProt P41161 1-510). The note with it: protein: recombinant; tags: N-terminal GST; dsDNA, one strand shown. Put shortly: as §1
The target of another assay is HSF1 (Homo sapiens, UniProt Q00613 1-529). The note with it: protein: recombinant; tags: N-terminal GST; chain copies: 3; dsDNA, one strand shown. Put shortly:
as §1

For another assay, the target named is T2, SPIC (Homo sapiens, UniProt Q8N5J4 1-248).
T2 sequence: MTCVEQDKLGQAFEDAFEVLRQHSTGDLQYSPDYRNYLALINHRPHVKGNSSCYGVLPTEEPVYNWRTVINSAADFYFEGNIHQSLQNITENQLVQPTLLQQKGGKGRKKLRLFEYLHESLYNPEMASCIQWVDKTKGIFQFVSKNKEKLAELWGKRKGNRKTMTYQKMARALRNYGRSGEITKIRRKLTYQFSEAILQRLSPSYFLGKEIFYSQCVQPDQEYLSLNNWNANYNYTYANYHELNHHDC
The note with it: protein: recombinant; tags: N-terminal GST; dsDNA, one strand shown. Summed up:
as §1

The target of another assay is ELF4 (Homo sapiens, UniProt Q99607 1-663). The note with it: protein: recombinant; tags: N-terminal GST; dsDNA, one strand shown. Put shortly:
as §1

In a further assay the target is T3, ELK4 (Homo sapiens, UniProt P28324-2 1-405).
T3 sequence: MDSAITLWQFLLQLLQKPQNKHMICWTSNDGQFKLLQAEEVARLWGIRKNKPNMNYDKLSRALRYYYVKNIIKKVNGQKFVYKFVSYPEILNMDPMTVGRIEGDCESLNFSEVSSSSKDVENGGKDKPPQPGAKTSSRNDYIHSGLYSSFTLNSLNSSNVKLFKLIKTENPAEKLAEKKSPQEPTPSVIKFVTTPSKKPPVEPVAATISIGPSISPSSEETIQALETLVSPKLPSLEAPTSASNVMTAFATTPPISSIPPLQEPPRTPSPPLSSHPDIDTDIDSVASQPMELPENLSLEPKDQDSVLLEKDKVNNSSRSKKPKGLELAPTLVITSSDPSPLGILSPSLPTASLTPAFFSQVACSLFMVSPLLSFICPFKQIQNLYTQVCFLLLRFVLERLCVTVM
The note with it: protein: recombinant; tags: N-terminal GST; dsDNA, one strand shown. Summed up: as §1

In a further assay the target is T4, ETV2 (Homo sapiens, UniProt O00321 1-342).
T4 sequence: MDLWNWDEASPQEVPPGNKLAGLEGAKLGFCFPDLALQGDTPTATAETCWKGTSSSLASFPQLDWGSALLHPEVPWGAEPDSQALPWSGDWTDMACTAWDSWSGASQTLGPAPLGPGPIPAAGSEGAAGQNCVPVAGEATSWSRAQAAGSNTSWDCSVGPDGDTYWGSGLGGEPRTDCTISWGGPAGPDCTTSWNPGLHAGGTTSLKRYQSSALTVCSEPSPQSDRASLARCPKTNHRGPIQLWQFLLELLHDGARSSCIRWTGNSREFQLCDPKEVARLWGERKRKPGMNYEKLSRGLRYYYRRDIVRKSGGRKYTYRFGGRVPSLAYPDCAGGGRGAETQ
The note with it: protein: recombinant; tags: N-terminal GST; dsDNA, one strand shown. Summed up:
as §1

For another assay, the target named is T5, ELF3 (Homo sapiens, UniProt P78545 1-371).
T5 sequence: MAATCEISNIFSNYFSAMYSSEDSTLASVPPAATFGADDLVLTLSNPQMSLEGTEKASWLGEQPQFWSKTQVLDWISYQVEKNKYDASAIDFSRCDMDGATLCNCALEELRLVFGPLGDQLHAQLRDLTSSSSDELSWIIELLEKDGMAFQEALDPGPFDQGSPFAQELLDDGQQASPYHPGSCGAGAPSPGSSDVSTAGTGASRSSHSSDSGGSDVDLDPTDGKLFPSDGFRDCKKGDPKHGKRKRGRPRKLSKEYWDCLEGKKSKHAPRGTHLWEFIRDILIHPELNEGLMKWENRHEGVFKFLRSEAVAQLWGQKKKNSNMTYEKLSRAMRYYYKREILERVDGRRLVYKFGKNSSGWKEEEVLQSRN
The note with it: protein: recombinant; tags: N-terminal GST; dsDNA, one strand shown. Put shortly:
as §1

The target of another assay is CRX (Homo sapiens, UniProt O43186 1-299). The note with it: protein: recombinant; tags: N-terminal GST; dsDNA, one strand shown. Summed up: as §1
In the next assay the target is ETV1 (Homo sapiens, UniProt P50549 1-477). The note with it: protein: recombinant; tags: N-terminal GST; dsDNA, one strand shown. Summed up:
as §1

A further assay has as its target T6, ERF (Homo sapiens, UniProt P50548 1-548).
T6 sequence: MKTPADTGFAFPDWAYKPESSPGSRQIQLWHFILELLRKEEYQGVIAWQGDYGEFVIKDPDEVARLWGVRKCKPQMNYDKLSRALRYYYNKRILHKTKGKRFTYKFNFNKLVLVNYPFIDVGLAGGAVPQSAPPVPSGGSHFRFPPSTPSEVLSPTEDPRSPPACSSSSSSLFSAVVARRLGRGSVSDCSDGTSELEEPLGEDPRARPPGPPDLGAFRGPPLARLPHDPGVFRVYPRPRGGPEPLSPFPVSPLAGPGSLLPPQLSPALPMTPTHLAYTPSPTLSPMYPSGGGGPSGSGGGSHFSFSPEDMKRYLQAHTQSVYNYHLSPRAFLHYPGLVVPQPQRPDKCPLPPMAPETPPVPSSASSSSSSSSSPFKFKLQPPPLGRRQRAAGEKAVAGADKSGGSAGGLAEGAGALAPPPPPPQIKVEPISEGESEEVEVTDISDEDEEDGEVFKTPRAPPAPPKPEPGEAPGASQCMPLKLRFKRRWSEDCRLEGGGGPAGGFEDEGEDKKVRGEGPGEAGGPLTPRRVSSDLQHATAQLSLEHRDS
The note with it: protein: recombinant; tags: N-terminal GST; dsDNA, one strand shown. Put shortly: as §1

The target in the next assay is T7, ETV3L (Homo sapiens, UniProt Q6ZN32 1-361).
T7 sequence: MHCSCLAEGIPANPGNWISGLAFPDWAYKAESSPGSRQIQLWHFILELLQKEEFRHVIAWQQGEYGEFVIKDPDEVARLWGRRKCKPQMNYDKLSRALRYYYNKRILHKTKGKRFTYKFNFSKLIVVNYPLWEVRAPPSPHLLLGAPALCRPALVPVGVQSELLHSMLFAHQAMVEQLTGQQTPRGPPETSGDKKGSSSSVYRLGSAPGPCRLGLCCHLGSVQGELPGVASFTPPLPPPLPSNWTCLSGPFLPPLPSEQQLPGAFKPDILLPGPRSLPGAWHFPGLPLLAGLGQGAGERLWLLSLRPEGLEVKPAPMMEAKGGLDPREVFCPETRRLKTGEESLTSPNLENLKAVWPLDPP
The note with it: protein: recombinant; tags: N-terminal GST; dsDNA, one strand shown. Summed up:
as §1

Another assay addresses T8, ETS2 (Homo sapiens, UniProt P15036 1-469).
T8 sequence: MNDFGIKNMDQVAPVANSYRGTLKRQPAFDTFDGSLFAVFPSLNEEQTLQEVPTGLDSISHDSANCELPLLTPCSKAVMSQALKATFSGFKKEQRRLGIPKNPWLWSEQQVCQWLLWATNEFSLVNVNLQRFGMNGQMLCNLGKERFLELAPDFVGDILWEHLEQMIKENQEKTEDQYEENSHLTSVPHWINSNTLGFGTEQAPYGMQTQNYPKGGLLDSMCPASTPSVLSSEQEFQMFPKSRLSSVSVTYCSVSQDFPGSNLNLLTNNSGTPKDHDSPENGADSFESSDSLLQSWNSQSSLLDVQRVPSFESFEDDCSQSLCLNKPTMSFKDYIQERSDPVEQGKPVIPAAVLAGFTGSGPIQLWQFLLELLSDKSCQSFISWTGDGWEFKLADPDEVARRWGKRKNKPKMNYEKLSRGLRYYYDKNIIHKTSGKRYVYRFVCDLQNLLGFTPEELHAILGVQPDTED
The note with it: protein: recombinant; tags: N-terminal GST; dsDNA, one strand shown. Summed up: as §1

Another assay addresses T9, SPDEF (Homo sapiens, UniProt O95238 1-335).
T9 sequence: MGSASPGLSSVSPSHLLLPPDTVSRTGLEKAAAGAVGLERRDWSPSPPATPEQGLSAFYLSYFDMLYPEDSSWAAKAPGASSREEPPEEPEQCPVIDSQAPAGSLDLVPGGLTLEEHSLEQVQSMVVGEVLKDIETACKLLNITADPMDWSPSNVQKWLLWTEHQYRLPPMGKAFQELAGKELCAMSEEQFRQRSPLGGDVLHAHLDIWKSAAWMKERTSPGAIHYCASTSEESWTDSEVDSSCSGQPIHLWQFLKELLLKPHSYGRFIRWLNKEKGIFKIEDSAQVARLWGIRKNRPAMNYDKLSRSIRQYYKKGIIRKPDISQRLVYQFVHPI
The note with it: protein: recombinant; tags: N-terminal GST; dsDNA, one strand shown. Put shortly: as §1

Another assay deals with T10, ETV7 (Homo sapiens, UniProt Q9Y603 1-341).
T10 sequence: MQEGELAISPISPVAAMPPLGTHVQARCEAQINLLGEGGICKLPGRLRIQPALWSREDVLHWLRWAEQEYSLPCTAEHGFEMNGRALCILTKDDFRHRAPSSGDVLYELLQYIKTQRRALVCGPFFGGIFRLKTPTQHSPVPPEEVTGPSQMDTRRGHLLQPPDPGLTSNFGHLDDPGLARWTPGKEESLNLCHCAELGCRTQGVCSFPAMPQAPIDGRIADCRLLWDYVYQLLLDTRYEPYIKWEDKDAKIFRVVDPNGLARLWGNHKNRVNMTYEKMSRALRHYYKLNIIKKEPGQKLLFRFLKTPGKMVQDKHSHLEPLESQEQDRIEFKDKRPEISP
The note with it: protein: recombinant; tags: N-terminal GST; dsDNA, one strand shown. Put shortly: as §1

For another assay, the target named is T11, ELF5 (Homo sapiens, UniProt Q9UKW6-2 1-255).
T11 sequence: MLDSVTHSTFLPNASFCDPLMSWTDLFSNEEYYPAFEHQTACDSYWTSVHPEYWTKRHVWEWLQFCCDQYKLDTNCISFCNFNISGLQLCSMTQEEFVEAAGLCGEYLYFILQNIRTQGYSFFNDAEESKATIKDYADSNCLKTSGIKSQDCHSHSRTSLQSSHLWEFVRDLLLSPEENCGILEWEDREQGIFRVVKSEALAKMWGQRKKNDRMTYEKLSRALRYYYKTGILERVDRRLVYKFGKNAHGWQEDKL
The note with it: protein: recombinant; tags: N-terminal GST; dsDNA, one strand shown. Summed up:
as §1

For the next assay, the target named is T12, ETV3 (Homo sapiens, UniProt P41162-2 1-143).
T12 sequence: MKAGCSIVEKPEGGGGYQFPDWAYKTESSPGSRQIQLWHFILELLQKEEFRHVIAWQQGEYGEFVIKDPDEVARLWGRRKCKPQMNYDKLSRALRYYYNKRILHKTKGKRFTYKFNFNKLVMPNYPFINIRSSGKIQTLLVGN
The note with it: protein: recombinant; tags: N-terminal GST; dsDNA, one strand shown. Summed up:
as §1

The target in another assay is ETV6 (Homo sapiens, UniProt P41212 1-452). The note with it: protein: recombinant; tags: N-terminal GST; dsDNA, one strand shown. Put shortly:
as §1

ETV6, sequence (P41212 whole entry): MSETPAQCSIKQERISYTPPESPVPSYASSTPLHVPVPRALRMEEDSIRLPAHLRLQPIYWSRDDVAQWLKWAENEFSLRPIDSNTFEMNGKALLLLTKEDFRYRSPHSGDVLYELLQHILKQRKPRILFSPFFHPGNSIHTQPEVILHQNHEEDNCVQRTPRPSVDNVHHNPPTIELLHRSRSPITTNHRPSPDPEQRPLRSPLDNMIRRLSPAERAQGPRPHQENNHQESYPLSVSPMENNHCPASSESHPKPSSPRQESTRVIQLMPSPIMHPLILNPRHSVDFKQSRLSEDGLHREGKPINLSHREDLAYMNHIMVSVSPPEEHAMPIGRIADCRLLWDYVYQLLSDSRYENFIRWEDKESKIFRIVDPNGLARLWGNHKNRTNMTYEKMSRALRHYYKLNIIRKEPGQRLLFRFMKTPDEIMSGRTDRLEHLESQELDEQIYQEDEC
HSF1, sequence (Q00613 whole entry): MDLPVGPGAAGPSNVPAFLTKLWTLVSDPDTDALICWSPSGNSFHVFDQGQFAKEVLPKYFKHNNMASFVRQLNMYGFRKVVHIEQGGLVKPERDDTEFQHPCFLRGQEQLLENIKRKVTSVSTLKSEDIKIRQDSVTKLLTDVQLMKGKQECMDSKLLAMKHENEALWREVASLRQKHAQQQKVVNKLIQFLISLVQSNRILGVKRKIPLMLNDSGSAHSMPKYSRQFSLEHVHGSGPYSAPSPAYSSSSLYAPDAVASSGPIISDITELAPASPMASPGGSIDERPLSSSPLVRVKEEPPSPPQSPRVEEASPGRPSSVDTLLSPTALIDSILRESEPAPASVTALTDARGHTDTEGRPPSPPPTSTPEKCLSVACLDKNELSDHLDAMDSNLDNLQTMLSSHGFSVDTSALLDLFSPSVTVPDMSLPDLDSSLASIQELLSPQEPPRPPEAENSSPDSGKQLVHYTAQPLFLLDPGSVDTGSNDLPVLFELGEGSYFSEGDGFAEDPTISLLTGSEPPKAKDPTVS
ELF4, sequence (Q99607 whole entry): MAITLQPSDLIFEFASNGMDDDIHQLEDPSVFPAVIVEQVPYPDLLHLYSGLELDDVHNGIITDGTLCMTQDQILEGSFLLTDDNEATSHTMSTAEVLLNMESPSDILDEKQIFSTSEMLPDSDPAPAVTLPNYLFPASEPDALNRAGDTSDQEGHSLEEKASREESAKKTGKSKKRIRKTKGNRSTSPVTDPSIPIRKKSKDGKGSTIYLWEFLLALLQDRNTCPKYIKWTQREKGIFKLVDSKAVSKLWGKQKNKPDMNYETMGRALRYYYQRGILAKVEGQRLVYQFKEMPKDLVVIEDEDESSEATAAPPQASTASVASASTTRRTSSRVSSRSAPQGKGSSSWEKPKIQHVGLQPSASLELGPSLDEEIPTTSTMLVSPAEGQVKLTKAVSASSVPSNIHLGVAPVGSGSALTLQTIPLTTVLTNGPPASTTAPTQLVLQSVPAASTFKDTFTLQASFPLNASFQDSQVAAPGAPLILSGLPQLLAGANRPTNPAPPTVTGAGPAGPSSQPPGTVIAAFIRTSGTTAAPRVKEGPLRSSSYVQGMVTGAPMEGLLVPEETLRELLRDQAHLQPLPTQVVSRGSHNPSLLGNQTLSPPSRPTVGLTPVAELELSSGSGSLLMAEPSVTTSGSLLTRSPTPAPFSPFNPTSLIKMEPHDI
ETV1, sequence (P50549 whole entry): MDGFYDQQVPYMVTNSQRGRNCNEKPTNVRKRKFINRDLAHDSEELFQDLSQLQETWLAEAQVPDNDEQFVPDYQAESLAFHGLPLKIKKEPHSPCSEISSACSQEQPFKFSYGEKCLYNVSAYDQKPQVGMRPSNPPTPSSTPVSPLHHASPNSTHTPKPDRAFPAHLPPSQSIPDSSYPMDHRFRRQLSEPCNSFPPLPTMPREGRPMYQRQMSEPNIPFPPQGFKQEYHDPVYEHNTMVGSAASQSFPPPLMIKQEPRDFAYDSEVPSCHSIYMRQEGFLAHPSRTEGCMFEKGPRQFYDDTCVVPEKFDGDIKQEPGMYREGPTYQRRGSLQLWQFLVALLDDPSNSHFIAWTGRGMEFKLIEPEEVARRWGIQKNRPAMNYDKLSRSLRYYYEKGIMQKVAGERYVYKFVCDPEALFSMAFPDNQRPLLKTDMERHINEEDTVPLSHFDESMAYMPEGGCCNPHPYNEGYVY
CRX, sequence (O43186 whole entry): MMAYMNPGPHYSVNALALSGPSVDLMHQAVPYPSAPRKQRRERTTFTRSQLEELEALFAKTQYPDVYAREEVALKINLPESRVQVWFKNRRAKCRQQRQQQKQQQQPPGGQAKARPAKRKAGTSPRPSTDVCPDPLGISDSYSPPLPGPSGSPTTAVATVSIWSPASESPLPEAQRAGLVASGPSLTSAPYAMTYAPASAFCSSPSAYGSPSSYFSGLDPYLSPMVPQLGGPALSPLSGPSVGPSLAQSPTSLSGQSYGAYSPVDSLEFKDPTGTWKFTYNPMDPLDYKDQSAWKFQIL
ETV5, sequence (P41161 whole entry): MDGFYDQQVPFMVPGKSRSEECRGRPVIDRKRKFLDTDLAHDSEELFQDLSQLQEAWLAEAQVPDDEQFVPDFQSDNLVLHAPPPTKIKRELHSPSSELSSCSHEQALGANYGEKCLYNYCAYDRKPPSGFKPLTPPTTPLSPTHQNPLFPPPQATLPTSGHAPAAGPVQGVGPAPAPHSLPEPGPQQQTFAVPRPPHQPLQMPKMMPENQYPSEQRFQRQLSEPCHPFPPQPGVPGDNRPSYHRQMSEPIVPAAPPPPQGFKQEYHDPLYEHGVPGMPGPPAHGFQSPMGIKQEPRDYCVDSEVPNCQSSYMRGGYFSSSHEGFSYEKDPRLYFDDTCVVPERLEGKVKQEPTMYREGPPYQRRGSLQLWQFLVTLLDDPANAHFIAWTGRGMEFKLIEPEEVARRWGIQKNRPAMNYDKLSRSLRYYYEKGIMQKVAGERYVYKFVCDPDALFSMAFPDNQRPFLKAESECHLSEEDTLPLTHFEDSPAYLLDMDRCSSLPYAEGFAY

On to ATCCCT, for which the binding signal was 1.3 fold enrichment (6-mer frequency, TF over GST control) with FEV; 1.3 fold enrichment (6-mer frequency, TF over GST control) with ETV5; 1.64 fold enrichment (6-mer frequency, TF over GST control) with HSF1; 1.27 fold enrichment (6-mer frequency, TF over GST control) with SPIC; 1.38 fold enrichment (6-mer frequency, TF over GST control) with ELF4; 1.33 fold enrichment (6-mer frequency, TF over GST control) with ELK4. Also, the binding signal is 1.13 fold enrichment (6-mer frequency, TF over GST control) in the assay with ETV2; 1.22 fold enrichment (6-mer frequency, TF over GST control) with ELF3; 2.17 fold enrichment (6-mer frequency, TF over GST control) with CRX; 1.21 fold enrichment (6-mer frequency, TF over GST control) with ETV1; 1.33 fold enrichment (6-mer frequency, TF over GST control) with ERF; 1.35 fold enrichment (6-mer frequency, TF over GST control) with ETV3L. In addition, the binding signal in the assay with ETS2 was 1.23 fold enrichment (6-mer frequency, TF over GST control); with SPDEF, 1.41 fold enrichment (6-mer frequency, TF over GST control); with ETV7, 1.14 fold enrichment (6-mer frequency, TF over GST control); in the assay with ELF5, 1.37 fold enrichment (6-mer frequency, TF over GST control); in the assay with ETV3, 1.21 fold enrichment (6-mer frequency, TF over GST control); with ETV6, 1.23 fold enrichment (6-mer frequency, TF over GST control).
